Screening data from PubChem.
Pf growth 96h = Primary qHTS for delayed death inhibitors of the malarial parasite plastid, 96 hour incubation; 320,000 compounds, 6.9% hits; P. falciparum luciferase reporter growth, 96 h; AID 504834, 2011; Potency, µM (highest dose often 28.7 µM), most hits filed as inhibitors
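Plates of compound plus infected erythrocytes (2% hematocrit, 0.05% parasitemia final) incubate 96 hours, 37 C, 5% CO2. Detection reagent added; reduced luminescence from the parasites' luciferase reporter flags inhibition.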
AmpC no deterg = qHTS Inhibitors of AmpC Beta-Lactamase (assay without detergent). AmpC nitrocefin hydrolysis, absorbance 480 nm, 0.0001% Triton. Potency, µM (series often up to 57.1 µM), usual class: inhibitors. 330,000 compounds, 0.52% hits; further: nearly all actives have a fitted effect of over 20% in size
Target sequence (P00811 whole entry, looked up): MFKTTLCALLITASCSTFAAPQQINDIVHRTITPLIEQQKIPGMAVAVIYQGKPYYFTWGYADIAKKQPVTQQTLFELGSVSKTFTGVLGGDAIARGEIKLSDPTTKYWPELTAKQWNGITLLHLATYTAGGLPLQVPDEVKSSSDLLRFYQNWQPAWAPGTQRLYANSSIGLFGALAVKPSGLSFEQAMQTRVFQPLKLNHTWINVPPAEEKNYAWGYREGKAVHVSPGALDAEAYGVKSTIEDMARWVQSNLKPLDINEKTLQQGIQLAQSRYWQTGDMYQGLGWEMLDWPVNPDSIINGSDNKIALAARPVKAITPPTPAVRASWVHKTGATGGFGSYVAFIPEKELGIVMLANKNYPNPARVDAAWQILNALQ
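AmpC (5.3 nM in the dispensed reagent) in 20 mM phosphate pH 7.0 with 0.01% (detergent screen) or 0.0001% Triton X-100 was preincubated with compounds for 15 min at room temperature. Nitrocefin was then added from an 800 uM solution, and hydrolysis was followed at 480 nm.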
AmpC detergent = qHTS Inhibitors of AmpC Beta-Lactamase (assay with detergent); 370,000 compounds, 0.041% hits; AmpC hydrolysis of nitrocefin, absorbance 480 nm, 0.01% Triton; AID 485294, 2010; Potency, µM (titrated, usually from 114 µM), actives largely listed as inhibitors; P00811; further: nearly all actives have a fitted effect of over 25% in size
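AmpC (5.3 nM in the dispensed reagent) in 20 mM phosphate pH 7.0 with 0.01% (detergent screen) or 0.0001% Triton X-100 was preincubated with compounds for 15 min at room temperature. Nitrocefin was then added from an 800 uM solution, and hydrolysis was followed at 480 nm.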
Sm TGR block = qHTS Assay for the Inhibitors of Schistosoma Mansoni Peroxiredoxins. Schistosoma mansoni thioredoxin glutathione reductase (TGR), Q962Y6. purified TGR, DTNB reduction, TNB absorbance 405 nm. Potency, µM (highest dose often 114 µM), usual class: inhibitors. 360,000 compounds, 3% hits. AID 485364, 2010; further: nearly all actives have a fitted effect of over 60% in size
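TGR 20 nM + NADPH 100 uM (dispensed conc.), cpd preinc 15 min RT; start with NADPH (500 uM addition) then DTNB (15 mM addition). Kinetic TNB absorbance, 405 nm filter. Four-parameter Hill fit across titration.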
Pf growth 48h = Primary qHTS for delayed death inhibitors of the malarial parasite plastid, 48 hour incubation | P. falciparum luciferase growth in erythrocytes, 48 h | Potency, µM (series often up to 28.7 µM), hits mostly inhibitors | 310,000 compounds, 5.9% hits | AID 504832, 2011
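Read-out is firefly luciferase luminescence from an integrated reporter in P. falciparum, so falling signal marks reduced parasite growth. Infected erythrocytes were at 2% hematocrit and 0.1% parasitemia (final) in Albumax-supplemented RPMI 1640.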
SARS PLP yeast = qHTS of Yeast-based Assay for SARS-CoV PLP; Potency, µM (highest dose often 32.9 µM), most hits filed as activators; S. cerevisiae expressing SARS-CoV PLpro, growth rescue; 330,000 compounds, 0.19% hits; calls by dose curve; further: nearly all actives have a fitted effect of over 55% in size
A number is an active result; . = inactive; ? = inconclusive; / = no result given; ! = not confirmed by another sample; [ ] = remark or other dose. Shown are actives, neighbours in structure and some others; about 12% of the full set was active somewhere. Unless noted, the call rests on the fitted dose curve; in most records, active means well fitted curve in the direction sought with a large enough effect; inconclusive means small, poorly fitted or top-dose-only effect, or another doubt; inactive means no such curve, though single readings can be large; an effect the other way counts as inactive or inconclusive.

SMILES | Pf growth 96h | AmpC no deterg | AmpC detergent | Sm TGR block | Pf growth 48h | SARS PLP yeast
CNc1oc(-c2ccc(C)cc2)nc1P(=O)(c1ccccc1)c1ccccc1 | 15µM | . | . | . | 0.12µM | .
O=C(O)c1ccc(N/N=C/C2=Cc3ccccc3OC2)cc1 | . | . | . | ? | . | .
O=C(Cc1ccccc1)N/N=C/c1ccccc1OCc1ccc(Cl)cc1 | . | . | . | . | . | .
CCOC(=O)N1CCC(NC(=O)CSCc2nc(-c3sccc3C)oc2C)CC1 | ? | . | . | 39.8µM | / | .
COC(=O)c1ccc2c(=O)n(Cc3ccc(C(=O)NCCCN4CCC(C)CC4)cc3)c(=S)[nH]c2c1 | ? | . | . | ? | ? | .
O=c1[nH]c(C(Cl)Cl)nc2sc3c(c12)CCN(Cc1ccccc1)C3 | ? | . | ? | ? | . | .
O=c1[nH]c(Cc2cccs2)nc2ccccc12 | . | . | . | . | ? | .
CCOC(=O)C1CCN(Cc2cc(Cl)c3ccccc3c2O)CC1 | 1.2µM | . | . | 4.5µM | 1.2µM | .
CC1(CCl)N([O-])C2=C(CCCC2)[N+]1=O (stereo unspecified) | . | . | . | 39.8µM | . | .
O=C(c1cccnc1)N1CCN(c2c(Cl)cccc2[N+](=O)[O-])CC1 | ? | . | . | . | . | .
CCn1c2ccccc2c2cc(/C=N/n3cn[nH]c3=S)ccc21 | 8.3µM | . | . | . | ? | .
CCOc1cc2[nH]c(=S)n(C(C)C)c(=O)c2cc1OCC | 8.3µM | . | . | . | / | .
Nc1nc2c(s1)CCc1ccccc1-2 | . | . | . | . | / | .
COc1ccc(-c2ccc(CCC(=O)O)n2-c2ccccc2O)cc1 | . | . | . | 28µM! | . | .
CCOC(=O)c1cc(-c2ccco2)nc2c1c(C)nn2-c1ccccc1 | . | . | . | 8.91µM | 9.28µM | .
Cc1ccc(NC(=O)c2c(C)nc3sc(C(=O)Nc4ccc(F)cc4)c(N)c3c2-c2ccc(C)o2)c(C)c1 | / | / | . | . | / | /
CN(C)c1ccc(NC(=O)CSc2nnc(-c3ccco3)c(-c3ccco3)n2)cc1 | ? | . | . | 35µM | . | .
CCOc1ccccc1Nc1nc(N)nc(CN2CCCCC2C)n1 (stereo unspecified) | . | . | . | . | . | .
C#CCNC(=O)C1=C[C@H](c2ccc3c(c2)OCO3)[C@@H](CCCO)[C@H](OCC)O1 | ? | . | . | 45µM | ? | .
CCOC(=O)C1CCCN(C(=O)c2ccc3c(c2)N(Cc2ccccc2)C(=O)c2ccccc2S3(=O)=O)C1 (stereo unspecified) | / | / | . | . | / | /
CCCn1cc(S(=O)(=O)c2cccc(Cl)c2)c(=O)c2cc(F)c(N3CCOCC3)cc21 | / | / | . | . | / | /
Cc1ccc(C(C)C)c(OCC(=O)Nc2ccc(Cl)cn2)c1 | . | . | . | . | ? | .
Cc1ccc(S(=O)(=O)C(CNC(=O)c2c(F)cccc2F)c2ccco2)cc1 (stereo unspecified) | / | / | . | . | / | /
O=C(CN1CCN(CC(=O)Nc2ccccc2Cl)CC1)NCC1(N2CCCCC2)CCCCC1 | ? | . | . | . | ? | .
Cc1ccc(-c2ccc(CCC(=O)O)n2NC(=O)c2cccs2)cc1 | / | . | . | . | . | .
SMILES | Pf growth 96h | AmpC no deterg | AmpC detergent | Sm TGR block | Pf growth 48h | SARS PLP yeast
CC(Sc1nc(-c2ccccc2)cc(C(F)(F)F)n1)C(=O)N1CCOCC1 (stereo unspecified) | 1.7µM | . | . | . | ? | ?
Cc1ccc(-n2c(=O)c3c(c4cc(C)ccc4n3C)n(CC(=O)Nc3cc(C)cc(C)c3)c2=O)cc1 | / | / | . | . | / | /
COc1ccc(-c2cc3nc(-c4ccccc4)cc(N4CCC(O)CC4)n3n2)cc1 | . | . | . | . | 10µM | .
CCCc1nc2oc3c(NCCN(C)C)ncnc3c2c2c1CCCC2 | ? | . | . | . | 13µM | .
CN(C)C(=O)[C@@H]1C[C@H]1[C@@H](NC(=O)OCc1ccccc1)c1ccccc1 | . | . | ? | . | . | .
CCN(Cc1ccccc1)C(=O)Cn1cc(S(=O)(=O)Cc2cccc(Cl)c2)c2ccccc21 | / | / | . | . | / | /
CC1NC(C)(C)Cc2c1ccc1ccccc21 (stereo unspecified) | . | . | . | . | . | .
COc1ccc(CN(CCC(c2ccccc2)C2CCOC(C)(C)C2)C(C)=O)cc1 (stereo unspecified) | . | . | . | . | 13µM | .
CC(=O)N1CCN(C(=O)c2cc(S(=O)(=O)N3CCCCC3)ccc2Cl)CC1 | . | . | . | . | . | /
O=C(CCS(=O)(=O)c1ccc(Br)cc1)Nc1cc(F)ccc1F | ? | . | . | 12.6µM | . | .
CN(C)CCCNC(=O)c1ccc(-c2cc(O)c3ncccc3c2)cc1 | 6.6µM | . | . | . | 10µM | .
CCCC(c1nnnn1CC1CCCO1)N1CCN(c2nc3ccccc3s2)CC1 (stereo unspecified) | . | . | . | . | 11.7µM | .
CCOC(=O)/C(C#N)=N/Nc1ccccc1C(=O)O | 10.4µM | . | . | . | ? | .
N#Cc1ccsc1NC(=O)COC(=O)c1cc2ccccc2cc1O | . | . | . | . | . | .
S=c1nc(SCc2ccccc2)[nH]c2ccccc12 | 1.65µM | . | . | . | . | ?
COc1ccc(NC(=O)N2CCc3c(sc4c3CCCC4)C2c2ccc(F)cc2)cc1 (stereo unspecified) | / | / | . | . | / | /
Cc1ccc(NC(=O)C(=O)c2c(-c3ccccc3)cc3ccccn23)cc1S(=O)(=O)N1CCOCC1 | / | . | . | . | 9.3µM | .
CCOC(=O)c1ccc(N2C(=O)c3n[nH]c(C)c3C2c2ccc(O)cc2)cc1 (stereo unspecified) | ? | . | . | 35µM | . | ?
COc1ccc2nc(-c3ccccc3)cc(C(=O)OCC(=O)N3CC(C)OC(C)C3)c2c1 (stereo unspecified) | ? | . | ? | . | 12µM | .
CC(=O)Nc1ccc(S(=O)(=O)n2nc(C)cc2C)cc1 | 0.93µM | . | . | . | . | .
